The results in this text go back to PubChem BioAssay (EPA / NIEHS).

The structures appear in SMILES notation. Values joined by “and” are separate entries in the source; they are usually repeats but may differ in a detail not shown here. Equal values may be shown once. Where a structure was tested more than once in an assay, its records may differ in their call. Active and inactive are the calls of the source. Rule for the calls: active = hit-call score of the fitted dose curve at least 0.9, where 1 is the maximum; inactive = score below 0.9.

In the assay the target is Retinoic acid receptor alpha (Homo sapiens) (UniProt P10276). Kind of assay: ATG_DR5_RAR_CIS: Attagene CIS-FACTORIAL HepG2 Assay for human Retinoic Acid Receptor Alpha (RARE), DR5 submotif (AID 2282934).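 For AC50: reporter responds to endogenous RAR alpha beta and gamma in HepG2 not RARA alone.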 The following applies: HepG2 Attagene cis-factorial RARE DR5 reporter, mRNA; actives raise or lower the signal. As for the experimental part: ATG_CIS is a cell-based, multiplexed-readout assay that uses HepG2, a human liver cell line, with measurements taken at 24 hours after chemical dosing in a 24-well plate.ATG_DR5_RAR_CIS is one of 52 assay component(s) measured or calculated from the ATG_CIS assay. It is designed to make measurements of mRNA induction, a form of inducible reporter, as detected with fluorescence intensity signals by Reverse transcription polymerase chain reaction (RT-PCR) and Capillary electrophoresis technology.Data from the assay component ATG_DR5_RAR_CIS was analyzed into 1 assay endpoint. This assay endpoint, ATG_DR5_CIS, was analyzed with bidirectional fitting relative to DMSO as the negative control and baseline of activity. Using a type of inducible reporter, measures of mRNA for gain or loss-of-signal activity can be used to understand the reporter gene at the transcription factor-level as they relate to the gene RARA and RARB and RARG. Furthermore, this assay endpoint can be referred to as a primary readout, because this assay has produced multiple assay endpoints where this one serves a reporter gene function. To generalize the intended target to other relatable targets, this assay endpoint is annotated to the nuclear receptor intended target family, where the subfamily is non-steroidal.
Retinoic acid receptor alpha (Homo sapiens), sequence (P10276 whole entry, looked up): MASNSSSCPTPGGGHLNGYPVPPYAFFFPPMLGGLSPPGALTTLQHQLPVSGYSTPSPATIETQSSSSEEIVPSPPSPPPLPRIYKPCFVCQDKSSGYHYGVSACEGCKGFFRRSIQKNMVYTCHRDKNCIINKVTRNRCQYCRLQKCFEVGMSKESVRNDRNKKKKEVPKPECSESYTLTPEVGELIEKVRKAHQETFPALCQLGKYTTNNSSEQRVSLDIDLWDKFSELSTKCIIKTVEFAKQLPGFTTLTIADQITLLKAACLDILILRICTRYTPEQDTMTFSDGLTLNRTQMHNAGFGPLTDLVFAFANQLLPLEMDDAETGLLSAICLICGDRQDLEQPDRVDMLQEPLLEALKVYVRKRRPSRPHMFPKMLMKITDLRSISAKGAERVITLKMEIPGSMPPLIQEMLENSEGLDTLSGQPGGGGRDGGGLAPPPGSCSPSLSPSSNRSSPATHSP
Human liver HepG2 cells are transiently transfected with multiple reporter transcription units (MRTUs) in 6-well plates using FuGene 6 reagent (Roche; 3 ml FuGene/1 mg DNA). The MRTU constructs are regulated by a cis-regulating element (promoter). […] A major difference between the CIS and TRANS system is that in CIS activities of endogenous TFs are measured, whereas the TRANS assay evaluates changes in activities of exogenous, chimeric NR-Gal4 proteins. […] At the end of 24 hour incubation, total RNA was isolated using TriZol reagent (Invitrogen). The isolated RNA is then reverse-transcribed using oligo(dT) primer and Mo-MLV reverse transcriptase (Invitrogen) with DNAse I (Ambion) treatment for 30 min. The one-tenth of the produced cDNA was amplified by PCR using Taq DNA polymerase (Invitrogen) and two reporter sequence-specific primers. The PCR products were fluorescently labeled by primer extension with 6-arboxyfluorescein (6-FAM) 5'-labeled reporter sequence-specific primer (2 min at 95 C, 20 s at 68 C and 10 min at 72 C) and these products were digested with 5U of HpaI (New England Biolabs) for 2h at 37 C. The fragments were purified using Qiaquick PCR columns (Qiagen), analyzed on an ABI 3130xL genetic analyzer (Applied Biosystems) with peak positions identified by using a set of X-rhodamine (ROX)-labeled MapMarker1000 molecular weight standards (BioVentures). The raw capillary electrophoresis data was processed using Attagraph software (Attagene).
Turning to `COP(=S)(OC)Oc1ccc(S(=O)(=O)N(C)C)cc1`, the call was inactive. `O=C1C2(Cl)C3(Cl)C4(Cl)C(Cl)(Cl)C5(Cl)C3(Cl)C1(Cl)C5(Cl)C24Cl` (stereo not given): the AC50 is 20.9 µM (active) and the call was inactive.

For `CCCCCCCCc1ccc(O)cc1`, the call was inactive. Same read-out and setting: in the case of `CN(C)N=O` it was “inactive”; in that of `CN(C)P(=O)(N(C)C)N(C)C`, “inactive”; in that of `ClC1(Cl)C2(Cl)C3(Cl)C4(Cl)C(Cl)(Cl)C5(Cl)C3(Cl)C1(Cl)C5(Cl)C24Cl` (stereo not given), “inactive”. On the same count and under the same terms, in the case of `CCOP(=S)(OCC)SCCS(=O)(=O)CC` it was “inactive”; in that of `CCc1ccccc1N`, “inactive”; in that of `Oc1c(I)cc(I)cc1I`, “inactive”.

In the case of `CC(C)c1cccc(C(C)C)c1O`, the result was inactive. Still for that read-out and setting: in the case of `CCC(C)c1cccc(C(C)CC)c1O` (stereo not given) it was “inactive”; in that of `CCOC(=O)Nc1cccc(OC(=O)Nc2ccccc2)c1`, “inactive”; in that of `CCCCCCCCCl`, “inactive”. Turning to `CC(C)c1ccc(CO)cc1`, the call was inactive. `O=C(O)Cc1ccccc1`: the compound was classed as inactive. As to `COc1cc(-c2ccc(N)c(OC)c2)ccc1N`, the AC50 was 2.98 µM (active) and 19.8 µM (active).

As to `Cc1cc(Cl)ccc1O[C@H](C)C(=O)O`, the outcome was inactive. Still for that read-out and setting: in the case of `NC(=S)Nc1ccccc1` it was “inactive”.

As to `Nc1ccc(N=Nc2ccc(-c3ccc(N=Nc4c(S(=O)(=O)O)cc5cc(S(=O)(=O)O)c(N=Nc6ccccc6)c(O)c5c4N)cc3)cc2)c(N)c1`, the compound was classed as inactive. Same read-out and setting: to `COc1ccc(OC)c(C=O)c1` belongs “inactive”; to `COP(=S)(OC)Oc1cc(Cl)c(Cl)cc1Cl`, “inactive”; to `O=c1[nH]c(=O)[nH]c(=O)[nH]1`, “inactive”. `COc1cc2c(cc1OC)[C@@]13CCN4CC5=CCO[C@H]6CC(=O)N2[C@H]1[C@H]6[C@H]5C[C@H]43`: the call was inactive.

Turning to `COS(=O)(=O)c1ccc(C)cc1`, the compound was called inactive. With `ClC1=C(Cl)[C@]2(Cl)[C@@H]3[C@@H](Cl)[C@@H](Cl)C[C@@H]3[C@@]1(Cl)C2(Cl)Cl`, the result was inactive.

Turning to `[O-][Cl+2]([O-])O`, the outcome was inactive. The same measure, in the same setting: to `CCc1ccccc1C` belongs “inactive”; to `O=[N+]([O-])c1ccc2c3c(cccc13)CC2`, “inactive”. On the same count and under the same terms, in the case of `C[C@]12CCC(=O)C[C@@H]1CC[C@@H]1[C@@H]2CC[C@]2(C)[C@@H](O)CC[C@@H]12` it was “inactive”; in that of `N#CN=C(N)N`, “inactive”; in that of `CC(=O)C=C(C)C`, “inactive”. Turning to `O=[N+]([O-])c1c(Cl)c(Cl)cc(Cl)c1Cl`, the outcome was inactive. On the same count and under the same terms, in the case of `CCN1CCC2(CC1)COc1cc3c(cc12)N(C(=O)c1ccc(-c2ccc(-c4nnc(C)o4)cc2C)cc1)CC3` it was “inactive”; in that of `O=C(O)C(Cl)(Cl)Cl`, “inactive”. The same measure, in the same setting: in the case of `Cc1ccc(N)cc1Cl` it was “inactive”. With `CCOC(=O)/C=C(C)/C=C/C[C@@H](C)CCCC(C)C`, the AC50 is 33.4 µM (active).

Turning to `COc1ccccc1OC`, the call was inactive. On to `CC(C#N)CCC#N` (stereo not given), for which the outcome was inactive.

Take `CC(C)(OO)c1ccccc1`: the AC50 is 48.2 µM (active).
